From PubChem BioAssay (NCATS) come the findings set out here.

For one assay, the system named is KB-3-1. Description: Cytotoxic Profiling of Annotated Libraries Using Quantitative High-Throughput Screening (AID 1296008). For max response: % is set by controls: 0 for no effect and ±100 for the full control effect. As to conditions: Five cell lines viability, CellTiter-Glo ATP luminescence, 48-72 h; max response: stronger effect = lower value. In outline:
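Compounds were pin-transferred onto cells and incubated 48 or 72 hr at 37 degree Celsius, 95% humidity. CellTiter-Glo was added, plates sat 10 min at room temperature, then ATP-coupled luminescence was imaged as the viability read-out.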

For another assay, the system named is PC26. Nature of the assay: qHTS profiling for inhibitors of Plasmodium falciparum proliferation (AID 504749). The following applies: P. falciparum in erythrocytes, SYBR Green DNA, 72 h; series mostly up to 28.7 µM. In outline:
(§1)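 P. falciparum-infected erythrocytes (0.3% parasitemia, 2.5% hematocrit final) were exposed to compounds for 72 h at 37 C in 5% CO2, then lysed with SYBR Green buffer overnight at room temperature; parasite DNA fluorescence was normalized to artemisinin and DMSO controls.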
Background: qHTS replaces the single test concentration by a dilution series.

Another assay relates to PC49. The assay is described as above. As to conditions: P. falciparum in erythrocytes, SYBR Green DNA, 72 h; series mostly up to 28.7 µM. In outline: as §1
A further assay relates to SC27B. The description is as above. The following applies: P. falciparum in erythrocytes, SYBR Green DNA, 72 h; series mostly up to 28.7 µM. The gist of the method: as §1
A further assay relates to TAB109. Described as above. The following applies: P. falciparum in erythrocytes, SYBR Green DNA, 72 h; series mostly up to 28.7 µM. In outline:
as §1

The test system of the next assay is TAB113. Described as above. The following applies: P. falciparum in erythrocytes, SYBR Green DNA, 72 h; series mostly up to 28.7 µM. The gist of the method: as §1
Another assay concerns TAB165. The assay is described as above. As to conditions: P. falciparum in erythrocytes, SYBR Green DNA, 72 h; series mostly up to 28.7 µM. The gist of the method: as §1
The test system of the next assay is W2. Described as above. The following applies: P. falciparum in erythrocytes, SYBR Green DNA, 72 h; series mostly up to 28.7 µM. In outline: as §1

Several values for one entry are separate records, joined by “and”; a condition that tells them apart may be missing. Equal values may be shown once. Results filed as inconclusive are left out. A number with no mark means an inactive call. Activity calls are given as the source filed them. Calls come from the whole dose curve; as a rule, active = well fitted inhibition curve with a large enough effect; inconclusive = small, poorly fitted or top-dose-only effect; inactive = flat fitted curve, though single readings scatter.
Note: nearly all actives have a fitted effect of over 60% in size.
Potency is the fitted concentration of half-maximal effect.

As to `OC[C@@H](O)[C@H]1O[C@@H]2O[C@@H](C(Cl)(Cl)Cl)O[C@@H]2[C@H]1O`, the max response in the assay with KB-3-1 was 1.39%.
Still for that read-out and setting: with `Clc1ccc(C(Cn2ccnc2)OCc2csc3c(Cl)cccc23)c(Cl)c1` (stereo unspecified) the figure was -3.27%.
Consider `COc1ccc2c3c1O[C@H]1C(=O)CC[C@H]4[C@@H](C2)N(C)CC[C@]314`, for which the Potency entry in the assay with PC26, with PC49, in the assay with SC27B, in the assay with TAB109, in the assay with TAB113 and in the assay with TAB165 was “inactive” in each case. Also, the max response in the assay with KB-3-1 is 8.34%.
Turning to `CC(=O)O[C@H]1C[C@H](O[C@H]2[C@@H](O)C[C@H](O[C@H]3[C@@H](O)C[C@H](OC4CC[C@@]5(C)[C@H](CC[C@@H]6[C@@H]5CC[C@]5(C)[C@@H](C7=CC(=O)OC7)CC[C@]65O)C4)O[C@@H]3C)O[C@@H]2C)O[C@H](C)[C@H]1O[C@@H]1O[C@H](CO)[C@@H](O)[C@H](O)[C@H]1O` (stereo partly specified), in the assay with KB-3-1, the Potency was 0.206 µM (active).
For `CCNCC(O)c1cccc(O)c1` (stereo unspecified), the max response with KB-3-1 is 6.6%.
Same read-out and setting: then `ClC1=C(Cl)[C@]2(Cl)[C@@H]3[C@H]4C[C@H]([C@@H]5O[C@H]45)[C@@H]3[C@@]1(Cl)C2(Cl)Cl`, with -3.16%.
In the case of `[H+].[H+].[Hg+2].[O-]B([O-])[O-].[c-]1ccccc1`, in the assay on KB-3-1, the Potency is 8.2 µM (active).
`O=c1ccc2cc(O[C@@H]3O[C@H](CO)[C@@H](O)[C@H](O)[C@H]3O)c(O)cc2o1`: the max response in the assay on KB-3-1 was -2.51%.
The same measure, in the same setting: then `CC(=O)Oc1ccc2c3c1O[C@H]1[C@@H](OC(C)=O)C=C[C@H]4[C@@H](C2)N(C)CC[C@@]341`, with -5% and 2.33%; and `CCNC1(c2cccs2)CCCCC1=O` (stereo unspecified), with -6.94%.
With `O=C1CN=C(c2ccccc2)c2cc(Cl)ccc2N1CC1CC1`, the Potency result in the assay on PC26, with PC49, with SC27B, in the assay with TAB109, in the assay on TAB113 and in the assay on TAB165 was “inactive” throughout. In the assay with KB-3-1, the max response is 1.41%.
With `CN(C)[C@@H]1C(=O)C(C(N)=O)=C(O)[C@@]2(O)C(=O)C3=C(O)c4c(O)ccc(Cl)c4[C@@](C)(O)[C@H]3C[C@@H]12`, in the assay on KB-3-1, the max response was 2.99%.
In the case of `CC1CCC(C(C)C)C(OC(=O)c2ccccc2N)C1` (stereo unspecified), the Potency result with PC26, in the assay on PC49, with SC27B, in the assay on TAB109 and in the assay on TAB113 was “inactive” in each case. Also, the max response in the assay with KB-3-1 is 24.6%.
In the case of `C[N+]1([O-])[C@@H]2CC[C@H]1CC(OC(=O)C(CO)c1ccccc1)C2` (stereo partly specified), the max response with KB-3-1 was -12.1% and -9.46%.
On the same count and under the same terms, then `C[C@]12CC[C@H](OS(=O)(=O)O)CC1=CC[C@@H]1[C@@H]2CC[C@]2(C)C(=O)CC[C@@H]12`, with 5.94%; and `C=C[C@H]1CN2CC[C@H]1C[C@H]2[C@H](OC(=O)OCC)c1ccnc2ccc(OC)cc12`, with 4.99%.
Still for that read-out and setting: then `C[C@]12C=CC(=O)C=C1CC[C@@H]1[C@@H]2CC[C@]2(C)OC(=O)CC[C@@H]12`, with 5.64%.
On to `CCCCCCCCCC(=O)O[C@H]1CC[C@H]2[C@@H]3CCC4=CC(=O)CC[C@]4(C)[C@H]3CC[C@]12C`, for which the Potency result in the assay on PC26, with PC49, in the assay with SC27B, with TAB109, with TAB113 and in the assay on TAB165 was “inactive” each time. Also, the max response with KB-3-1 is 0.58%.
Turning to `OC[C@@H](O)[C@H]1O[C@@H]2O[C@H](C(Cl)(Cl)Cl)O[C@@H]2[C@H]1O`, the max response in the assay with KB-3-1 is 3.48%.
Turning to `c1ccc2sc(SNC3CCCCC3)nc2c1`, the Potency entry in the assay on PC26, with PC49, with SC27B, in the assay with TAB109, with TAB113 and in the assay on TAB165 was “inactive” throughout. For the same compound, the max response in the assay with KB-3-1 was -2.06%.
For the compound `COc1ccc2c3c1O[C@H]1[C@@H](O)C=C[C@H]4[C@@H](C2)NCC[C@@]341`, the max response in the assay with KB-3-1 is 2.68% and -3.7%.
Turning to `CCC1(c2ccccc2)C(=O)NC(=O)N(C(=O)c2ccccc2)C1=O` (stereo unspecified), the Potency result in the assay on PC26, in the assay on PC49, in the assay with SC27B, in the assay on TAB109, in the assay with TAB113 and in the assay with TAB165 was “inactive” throughout. For the same compound, the max response in the assay on KB-3-1 was -9.95%.
Take `ClC(Cl)(Cl)Cl`: the Potency result in the assay on PC26, with PC49, in the assay with SC27B, with TAB109, in the assay on TAB113 and with TAB165 was “inactive” in each case. Moreover, the Potency result in the assay with W2 is “inactive”. Besides, the max response in the assay on KB-3-1 is -1.06%.
Turning to `O=c1[nH]cc(N(CCCl)CCCl)c(=O)[nH]1`, the Potency result in the assay on PC26, in the assay with PC49, with SC27B, with TAB109, in the assay with TAB113 and in the assay with TAB165 was “inactive” throughout. Further, in the assay on W2, the Potency result was “inactive”. Further, in the assay with KB-3-1, the max response is -15%.
Consider `CCC1(C)CC(=O)NC(=O)C1`, for which the Potency entry in the assay with PC26, in the assay with PC49, in the assay on SC27B, with TAB109, with TAB113 and in the assay on TAB165 was “inactive” in each case. Moreover, the Potency result in the assay with W2 was “inactive”. Besides, the max response in the assay with KB-3-1 is 4.64%.
Take `O=C(CCl)c1ccc(Oc2ccc(C(=O)CCl)cc2)cc1`: the Potency result in the assay with PC26, with PC49, in the assay on SC27B, in the assay with TAB109, in the assay with TAB113 and in the assay with TAB165 was “inactive” throughout. Also, in the assay with W2, the Potency result is “inactive”. In addition, the max response in the assay with KB-3-1 is 0.148%.
Consider `O=[N+]([O-])c1ccccc1`, for which the Potency result in the assay on PC26, in the assay with PC49, with SC27B, in the assay on TAB109, in the assay with TAB113 and in the assay with TAB165 was “inactive” throughout. Moreover, the Potency entry with W2 is “inactive”. In the assay with KB-3-1, the max response was 12.1%.
On to `Clc1ccc(C2(Cn3cncn3)OCCO2)c(Cl)c1`, for which the Potency entry in the assay on PC26, with PC49, with SC27B, in the assay on TAB109, with TAB113 and in the assay with TAB165 was “inactive” each time. Moreover, in the assay with W2, the Potency entry was “inactive”. Also, the max response in the assay with KB-3-1 is 4.69%.
For the compound `O=C(O)C(Cl)(Cl)Cl`, the Potency result in the assay on PC26, in the assay on PC49, in the assay on SC27B, in the assay with TAB109, in the assay with TAB113 and with TAB165 was “inactive” throughout. For the same compound, the Potency result in the assay with W2 was “inactive”. Further, in the assay with KB-3-1, the max response is -15.3%.
Turning to `C#CC(C)(O)CC` (stereo unspecified), the Potency entry in the assay on PC26, with PC49, with SC27B, with TAB109, with TAB113 and in the assay with TAB165 was “inactive” each time. Moreover, the Potency entry with W2 is “inactive”. Also, the max response in the assay on KB-3-1 is -2.82%.
On to `ClCC1CO1` (stereo unspecified), for which the Potency entry with PC26, with PC49, in the assay with SC27B, with TAB109, with TAB113 and with TAB165 was “inactive” throughout. Further, in the assay on W2, the Potency result is “inactive”. The max response with KB-3-1 is -11%.
Regarding `c1csc(C2(N3CCCCC3)CCCCC2)c1`, the Potency entry with PC26, in the assay with PC49, with SC27B, in the assay on TAB109, with TAB113 and in the assay with TAB165 was “inactive” throughout. Further, in the assay with W2, the Potency was 9.53 µM (active). For the same compound, the max response with KB-3-1 is 5.46%.
`CCC1(CC)C(=O)NC(=O)N(C)C1=O`: the Potency result in the assay on PC26, with PC49, in the assay with SC27B, with TAB109, in the assay on TAB113 and in the assay with TAB165 was “inactive” in each case. Moreover, the max response in the assay on KB-3-1 is -2.91%.
As for `Oc1cc(Cl)c(Cl)cc1Cl`, the Potency result in the assay on PC26, with PC49, with SC27B, in the assay on TAB109, with TAB113 and in the assay on TAB165 was “inactive” in each case. Moreover, the Potency entry in the assay with W2 is “inactive”. In addition, in the assay with KB-3-1, the max response is 0.226%.
Consider `CCON=O`, for which the Potency result in the assay on PC26, with PC49, with SC27B, in the assay on TAB109, with TAB113 and in the assay with TAB165 was “inactive” each time. The Potency entry in the assay on W2 is “inactive”. Also, the max response in the assay on KB-3-1 is -2.91%.
For `O=[N+]([O-])c1cc(I)c(O)c(I)c1`, the Potency result in the assay with PC26, with PC49, with SC27B, with TAB109, in the assay on TAB113 and in the assay on TAB165 was “inactive” each time. In the assay on W2, the Potency entry is “inactive”. In the assay on KB-3-1, the max response is -0.558%.
For `CC(=O)OO`, the Potency result in the assay with PC26, in the assay on PC49, in the assay on SC27B, in the assay on TAB109, with TAB113 and in the assay on TAB165 was “inactive” throughout. For the same compound, the Potency result in the assay on W2 was “inactive”. Besides, the max response in the assay on KB-3-1 is 2.94%.
